Test results taken from paper PMC4336329 (PLoS ONE, 2015).
Out of some 310,000 compounds screened, about 14,000 (4.5%) showed an effect of 50% or more. Effects have a minus sign here. This is one part of a sample in which strong results are shown more often than they occur.

Target: human ether-à-go-go-related gene (hERG) potassium channel (human, UniProt Q12809)
Assay: primary screen, population patch clamp on CHO cells stably expressing hERG; higher = less effect of the substance
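Note: peak tail current of the secondary pulse compared with the same well before compound.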

human ether-à-go-go-related gene (hERG) potassium channel, sequence (Q12809 whole entry, looked up): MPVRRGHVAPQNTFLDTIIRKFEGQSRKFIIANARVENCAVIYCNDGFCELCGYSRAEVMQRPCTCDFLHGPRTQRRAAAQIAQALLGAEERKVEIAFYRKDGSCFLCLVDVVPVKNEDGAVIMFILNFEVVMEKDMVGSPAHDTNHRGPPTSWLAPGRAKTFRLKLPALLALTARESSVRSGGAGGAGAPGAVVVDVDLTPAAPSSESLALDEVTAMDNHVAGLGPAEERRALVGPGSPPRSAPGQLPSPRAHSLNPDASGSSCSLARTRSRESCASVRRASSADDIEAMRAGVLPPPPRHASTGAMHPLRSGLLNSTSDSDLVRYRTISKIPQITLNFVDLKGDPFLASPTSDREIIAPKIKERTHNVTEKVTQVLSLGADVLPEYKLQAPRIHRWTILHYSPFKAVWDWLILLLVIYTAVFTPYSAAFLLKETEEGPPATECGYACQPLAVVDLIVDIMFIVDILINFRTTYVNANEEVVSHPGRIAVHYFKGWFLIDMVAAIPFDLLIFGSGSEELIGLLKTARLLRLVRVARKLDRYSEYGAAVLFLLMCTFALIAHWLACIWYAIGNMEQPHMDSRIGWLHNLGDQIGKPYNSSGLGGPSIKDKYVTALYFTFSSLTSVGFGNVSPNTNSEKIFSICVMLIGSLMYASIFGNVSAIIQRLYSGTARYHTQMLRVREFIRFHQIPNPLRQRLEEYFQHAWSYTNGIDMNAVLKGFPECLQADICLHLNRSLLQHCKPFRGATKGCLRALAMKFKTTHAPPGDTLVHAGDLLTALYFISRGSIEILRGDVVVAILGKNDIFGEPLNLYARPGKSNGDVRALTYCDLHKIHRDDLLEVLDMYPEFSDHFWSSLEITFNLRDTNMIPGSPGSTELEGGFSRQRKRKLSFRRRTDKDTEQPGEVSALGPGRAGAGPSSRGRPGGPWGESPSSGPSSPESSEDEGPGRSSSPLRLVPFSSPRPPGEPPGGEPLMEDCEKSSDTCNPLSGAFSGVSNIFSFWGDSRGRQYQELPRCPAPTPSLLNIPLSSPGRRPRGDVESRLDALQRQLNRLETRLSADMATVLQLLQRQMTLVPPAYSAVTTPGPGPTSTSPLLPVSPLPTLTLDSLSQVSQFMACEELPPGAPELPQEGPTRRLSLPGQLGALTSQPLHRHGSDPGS

Row | SMILES | hERG current change (%, negative = inhibition) at 10uM [%]
1 | Cn1c(Cn2nnc3ccccc32)nnc1SCC(=O)N1c2ccccc2CCc2ccccc21 | -23.6
2 | COc1ccc(CN2CCN(CCCc3ccccc3)C(CCO)C2)cc1OC (centres unmarked) | -72.8
3 | Cc1c(OCC(=O)NCCN2CCOCC2)ccc2c1oc(=O)c1ccccc12 | -59.6
4 | COCCCNC(=O)CC(NS(=O)(=O)c1ccc(F)cc1)c1ccc(OC)cc1 (centres unmarked) | -1.73
5 | COc1cccc(-c2nn(-c3ccccc3)cc2/C=C(\C#N)C(=O)NCCCn2ccnc2)c1 | -38.8
6 | CCNC(=O)/C(=C\c1ccc2c(c1)OCO2)NC(=O)c1ccc(Br)cc1 | -69.7
7 | Cc1cc(C)c(C(=O)CSc2n[nH]c(=O)n2C2CC2)cc1C | -9.54
8 | Cc1nnc(Nc2ccc3c(c2)ncn3C)c2ccccc12 | 0.0649
9 | Cc1ccc(Cl)cc1N1CCN(Cc2nnnn2Cc2ccco2)CC1 | -37.9
10 | CCCn1c(N)c(C(=O)CN(C)CC(=O)Nc2ccccc2C(F)(F)F)c(=O)[nH]c1=O | -0.764
11 | COc1ccc(C(=O)C2CCCN(C3Cc4ccccc4C3)C2)c(OC)c1 (centres unmarked) | -76.5
12 | Cc1oc(-c2ccc(-c3ccccc3)cc2)nc1CN1CCN(CC(=O)N(C)C)CC1 | -53
13 | CCOc1cc(C(=O)OC(C)C(=O)Nc2ccc(S(N)(=O)=O)cc2)ccc1OCC(=O)N1CCOCC1 (centres unmarked) | -5.65
14 | COc1cccc(NC(=S)NCc2cccnc2)c1 | 8.76
15 | COc1ccccc1N1CCN(C(=O)c2cc(C)oc2C)CC1 | 21
16 | COc1ccc(N2CCN(C(=O)CSc3ncnc4c3cnn4-c3ccccc3C)CC2)cc1 | 10.8
17 | O=[N+]([O-])c1ccc(OCCCCCN2CCOCC2)cc1 | -58.6
18 | COc1cc2c(cc1OC)C(c1cccs1)N(C(=O)c1cccnc1)CC2 (centres unmarked) | -54.9
19 | CCOC(=O)/C(C#N)=C/c1ccc(N2CCCCC2)cc1 | -60.9
20 | CCCS(=O)(=O)N1CCCC(C(=O)N2CCC(Cc3ccccc3)CC2)C1 (centres unmarked) | -19.9
21 | Cl.O=C(CN1CCN(Cc2ccccc2)CC1)Nc1ccc2c(c1)CCC2 | -47.6
22 | CC(C)c1ccc(OCC(O)CNC(C)c2ccccc2)cc1.Cl (centres unmarked) | -65.3
23 | COC(=O)c1cc2sccc2n1CC(=O)Nc1ccc(OC)c(OC)c1OC | -1.08

Row | SMILES | hERG current change (%, negative = inhibition) at 10uM [%]
24 | CCOC(=O)c1c(NC(=O)c2ccco2)n(C2CCCCC2)c2nc3ccccc3nc12 | -35.6
25 | O=C(NCCC1=CCCCC1)C1CCC(=O)N(Cc2ccc(Cl)cc2)C1 (centres unmarked) | -2.34
26 | O=C(CSc1nnc(CNC(=O)c2cccs2)o1)Nc1ccc(Cl)cc1 | -4.26
27 | CNC(=S)N/N=C/c1cn(CCOc2cccc(OC)c2)c2ccccc12 | 3.42
28 | C[n+]1c2n(c3ccccc31)N=C(c1ccc(Br)cc1)CS2.[Br-] | -69.5
29 | Cn1c(=O)[nH]c(=O)c2c1nc(Br)n2CC(O)COc1ccccc1 (centres unmarked) | -0.394
30 | CCSc1nnc(NC(=O)COc2ccc(Cl)cc2)s1 | 24
31 | COc1ccc2ccccc2c1C1CC(=O)N2CN(C)CSC2=C1C#N (centres unmarked) | 12.7
32 | Cc1sc2ncnc(SCC(=O)Nc3ccc(CN4CCCC4)cc3)c2c1C | -72.6
33 | Cc1cc(Oc2ccccc2)nc(SCC(=O)Nc2ccccc2)n1 | 19.4
34 | O=C(CN1C(=O)NC2(CCCCCC2)C1=O)Nc1ccc(S(=O)(=O)N2CCOCC2)cc1 | 9.75
35 | O=c1c2[nH]c3ccccc3c2ncn1Cc1ccccn1 | -0.569
36 | C=CCn1c(COc2ccccc2)nnc1SCC(=O)O | -3.46
37 | O=C(C1CCCN(S(=O)(=O)c2cccs2)C1)N1CCN(C2CCCCC2)CC1 (centres unmarked) | -24.6
38 | COc1cccc(C(=O)N2CCN(C3CCCCC3)CC2)c1.O=C(O)C(=O)O | -13.5
39 | O=c1[nH]c(CN2CCOCC2)nc2cc(Cl)ccc12 | -10.4
40 | CN1CCN(C(=O)/C(=C\c2cccc([N+](=O)[O-])c2)NC(=O)c2cccs2)CC1 | -25.4
41 | Clc1ccccc1CN1CCC(Cc2ccccc2)CC1 | -12.1
42 | COc1cc2nc(N(CCCN(C)C)C(=O)c3ccc(C(=O)c4ccccc4)cc3)sc2cc1OC.Cl | -70.4
43 | CC(NS(=O)(=O)c1ccccc1)C(c1cccs1)N1CCN(C)CC1 (centres unmarked) | 5.5
44 | Cn1c(NCc2ccco2)nc2c1c(=O)n(Cc1ccc(Cl)c(Cl)c1)c(=O)n2C | -15.6
45 | C=CCN1C(=O)C(O)(CC(=O)c2ccc(OC)cc2OC)c2cc(Br)ccc21 (centres unmarked) | -3.68
46 | Cc1cc(=O)oc2cc(OCC(=O)OCC(=O)N(CCC#N)c3ccccc3)ccc12 | 6.04

Row | SMILES | hERG current change (%, negative = inhibition) at 10uM [%]
47 | CCOC(=O)C1(CCCc2ccccc2)CCN(Cc2cnc(C)s2)CC1 | -73.1
48 | Cl.OC(COc1ccc(Br)cc1)CN1CCCC1 (centres unmarked) | -24.3
49 | C=CCn1cccc(C(=O)Nc2ccc(C)cc2)c1=O | -7.96
50 | Cc1ccc(C(C(=O)NCC2CCCO2)N(Cc2ccccc2)C(=O)c2ccc(-c3ccccc3)[nH]2)o1 (centres unmarked) | -7.63
51 | Cc1cccc(C(=O)O/N=C2\CCS(=O)(=O)c3sccc32)c1 | 1.16
52 | COc1ccc(CN2CCCC(CO)(Cc3ccc(F)cc3F)C2)cc1 (centres unmarked) | 6.12
53 | CC(=O)c1ccc(-n2c(CCC(=O)O)ccc2-c2cccs2)cc1 | -0.766
54 | Cc1ccc2cc3cc(C(=O)NCc4ccco4)oc3nc2c1 | -1.21
55 | COCCN(C(=O)COC(=O)c1cccc2ccccc12)c1c(N)n(Cc2ccccc2)c(=O)[nH]c1=O | -0.159
56 | Cn1cnc2c1c(=O)n(Cc1ccc(F)cc1Cl)c(=O)n2C | 5.82
57 | Cc1ccc(S(=O)(=O)N(CC(=O)Nc2ccc(C(N)=O)cc2)C(=O)N2CCN(C)CC2)cc1 | -0.0686
58 | Cc1ccc(CS(=O)(=O)c2ncc(Cl)c(C(=O)Nc3nnc(C(C)C)s3)n2)cc1 | 9.25
59 | CC1CCCCN1C(=O)COC(=O)c1ccc2c(c1)C(=O)N(Cc1ccco1)C2=O (centres unmarked) | -34.9
60 | CCOC(=O)CSc1nnc(CCc2nc3ccccc3[nH]2)n1C | -0.184
61 | O=C(Nc1cc(Oc2ccc(Cl)cc2)cc([N+](=O)[O-])c1)c1ccco1 | 15
62 | CC1CCCCC12NC(=O)N(Cn1nnc3ccccc3c1=O)C2=O (centres unmarked) | -17.2
63 | Cn1c(=O)[nH]c(=O)c2c1[nH]c(=S)n2Cc1ccccc1 | 17.5
64 | CCN(CC)C(=O)c1ccc(CS(=O)(=O)c2ccc(OC)cc2)o1 | -0.122
65 | Cc1ccc2c(CN3CCCCC3)cc(=O)oc2c1 | -16.1
66 | CCN(Cc1ccccc1OC)CC1CCCN(CCc2cccc(OC)c2)C1 (centres unmarked) | -43.6
67 | Cn1c(CC(=O)Nc2ccccc2)nnc1SCCOc1ccccc1 | 2.08
68 | CCOC(=O)C(NC(=O)Nc1ccc(C(N)=O)cc1)(c1ccccc1)C(F)(F)F (centres unmarked) | -14.6
69 | Cc1ccc(-n2c(=O)[nH]c3c(oc4ccccc43)c2=O)cc1 | -0.961

Row | SMILES | hERG current change (%, negative = inhibition) at 10uM [%]
70 | CCOC(=O)N1CCC(N2CCCC(CO)(Cc3cccc(OC)c3)C2)CC1 (centres unmarked) | -51.7
71 | Cc1ccc(-c2noc(CSc3nc(N)cc(N)n3)n2)cc1 | -4.24
72 | N#Cc1ccc(CN2C(=O)NC3(CCCCCC3)C2=O)cc1 | -32.2
73 | O=C(Cc1ccccc1)Nc1nnc(-c2cccc([N+](=O)[O-])c2)s1 | 5.44
74 | O=C(c1ccccn1)C1CCCN(Cc2cn[nH]c2-c2cc3ccccc3o2)C1 (centres unmarked) | -70
75 | Cc1ccc(S(=O)(=O)N2CCCCC2)cc1NC(=O)Cn1c(=O)cnc2ccccc21 | 9.61
76 | CCCCOC(=O)c1ccc(NC(=S)N2CCN(c3ncc4c(=O)c(C(=O)O)cn(CC)c4n3)CC2)cc1 | 11.2
77 | Cn1c(-[n+]2c(-c3ccccc3)cc(-c3ccccc3)cc2-c2ccccc2)nc2cc([N+](=O)[O-])ccc21.[I-] | -12.2
78 | COc1ccc2c(C)c(CC(=O)N3CCN(C(=O)C4COc5ccccc5O4)CC3)c(=O)oc2c1C (centres unmarked) | -53.7
79 | C/C=C/c1ccccc1OCc1ccc(C(=O)O)o1 | 20
80 | CCN(CC)c1ccc(/C=N/OCC(=O)Nc2cccc(C)c2)cc1 | -2.16
81 | COC(=O)Cn1c(=O)cnc2ccccc21 | -2.96
82 | Cc1ccc(C)c(CN2CCC(CNC(=O)Nc3ccc(Cl)cc3)CC2)c1 | -68.6
83 | NC(=S)N/N=C/c1ccc(C23CC4CC(CC(C4)C2)C3)cc1 | 23.2
84 | CC(C)(C)NC(=O)NC(=O)CN1C(=O)NC(C)(c2ccccc2)C1=O (centres unmarked) | 15.8
85 | COc1ccc(/C=C(\NC(=O)c2cccs2)C(=O)Nc2cccc3ccccc23)cc1OC | -7.06
86 | Cc1noc(C)c1COc1ccccc1C(=O)N1CCN(S(=O)(=O)c2ccccc2F)CC1 | -19.2
87 | CC(=O)Nc1cc2c(cc1NC(=O)Cn1nc(-c3ccccc3)ccc1=O)OCCO2 | 11.9
88 | Cc1ccc(C(=O)N/C(=C\c2ccc(F)cc2)C(=O)NCCN2CCOCC2)cc1 | -75.6
89 | O=c1[nH]c(=S)n(C2CC2)c(O)c1C=Nc1cccc(C(F)(F)F)c1 | 12.8
